# Bioassay records (PubChem BioAssay)
# This is a sample that favours compounds with a hit; in the whole collection about 12% have one here.
# Gal4-VP16 FLuc: Gal4-VP16 reporter inhibition counter-screen. Drosophila S2 Gal4-VP16 UAS-luciferase, luminescence, 20 h. Potency, µM (titrated, usually from 53.6 µM), without a hit: at the highest dose activity, negative = inhibition, most hits filed as inhibitors. actives 3.5% (n = 310,000);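 also: Gal4-VP16 expression switched on by copper sulfate through the metallothionein promoter; nearly all actives have a fitted effect of over 50% in size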
# ALDH1A1 block: inhibitors of human aldehyde dehydrogenase 1A1 | actives 7.3% (n = 220,000) | Purified ALDH1A1, NADH fluorescence, propionaldehyde substrate | P00352 | AID 1030 | Potency, µM (highest dose often 75.3 µM), without a hit: at the top dose activity, negative = inhibition, most hits filed as inhibitors; active = well fitted inhibition curve with a large enough effect, not every such curve was filed as active; inconclusive = small, poorly fitted or top-dose-only effect, or another doubt; inactive = no such curve, though single readings can be large or run the other way;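 also: plate controls were no enzyme wells and a reference inhibitor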
# Target sequence (P00352 whole entry, looked up): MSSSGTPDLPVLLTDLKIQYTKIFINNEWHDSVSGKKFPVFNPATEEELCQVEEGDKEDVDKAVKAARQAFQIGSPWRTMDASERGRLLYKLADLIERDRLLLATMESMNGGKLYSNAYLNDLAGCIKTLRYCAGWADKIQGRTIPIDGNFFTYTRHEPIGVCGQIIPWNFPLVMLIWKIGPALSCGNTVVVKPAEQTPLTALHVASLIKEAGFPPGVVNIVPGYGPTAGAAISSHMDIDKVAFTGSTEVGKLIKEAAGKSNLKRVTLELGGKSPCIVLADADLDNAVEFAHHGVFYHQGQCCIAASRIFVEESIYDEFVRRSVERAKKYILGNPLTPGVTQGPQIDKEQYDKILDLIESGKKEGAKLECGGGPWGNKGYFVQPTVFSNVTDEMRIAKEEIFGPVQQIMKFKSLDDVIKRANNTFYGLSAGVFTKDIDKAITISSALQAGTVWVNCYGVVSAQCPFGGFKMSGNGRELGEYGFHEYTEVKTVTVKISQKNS
# Sfp PPTase inh: blocks B. subtilis Sfp PPTase activity | Biochemical Sfp PPTase activity, qHTS | AID 1490 | actives 3.5% (n = 310,000) | Q9F4F7 | Potency, µM, without a hit: largest response in the series, negative = inhibition, actives largely listed as inhibitors;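 also: the enzyme is Sfp with the accession as filed and its product quenches rhodamine fluorescence; 0% = enzyme reaction without inhibitor and -100% = no enzyme wells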
#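 Compounds were incubated with enzyme (final 15 nM) for 15 min at room temperature before substrate addition started the reaction. Fluorescence at 525 nm excitation, 598 nm emission was recorded immediately and after 30 minutes.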
# RORg inh: ROR gamma (mouse) transcription inhibition; Drosophila S2 Gal4-RORgamma UAS-luciferase reporter, 20 h; actives 5.4% (n = 310,000); Potency, µM (series often up to 53.6 µM), inactives show top-dose activity change, negative = inhibition, most hits filed as inhibitors; P51450; also: nearly all actives have a fitted effect of over 60% in size
#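 Drosophila Schneider cells stably carrying a metallothionein-driven Gal4 DBD–ROR gamma fusion and a UAS-Photinus luciferase reporter were exposed to compound for 1 hr, then induced with copper sulfate (700 uM final) for 20 hr at ambient temperature before luminescence reading.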
# PLK1 PBD block: inhibitors of human PLK1 polo-box domain binding. AID 720504. P53350. actives 2.8% (n = 360,000). Plk1 PBD binding of FITC phosphopeptide, fluorescence polarization. Potency, µM, for the others: max response, negative = inhibition, most hits filed as inhibitors; also: series mostly up to about 57 µM; nearly all actives have a fitted effect of over 65% in size
# * hit, by the source's call; ? = inconclusive; · = no result shown; [ ] = another dose, or the depositor's remark. Unless noted, calls follow the shape of the dose curve; as a rule, active = well fitted curve in the direction sought with a large enough effect; inconclusive = small, poorly fitted or top-dose-only effect, or another doubt; inactive = no such curve, though single readings can be large; an effect the other way counts as inactive or inconclusive. Unless noted, % is scaled to controls: 0 for no effect and ±100 for the full control effect; potency is read from the fitted curve at half-maximal effect.
SMILES,Gal4-VP16 FLuc,ALDH1A1 block,Sfp PPTase inh,RORg inh,PLK1 PBD block
CC(C)(C)N1C(=O)[C@H]2[C@H]3[C@H](O)[C@H](O)C/C(=N/OC[C@@H](O)COCc4ccco4)[C@@H]3CC[C@@H]2C1=O,5%[10 µM],8%[13.5 µM],-2%,9%[10 µM],·
c1ccc(Nc2nc(NCc3ccco3)c3ccccc3n2)cc1,?,·,16µM*,-39%,-7%
COc1cccc(NC(=O)Nc2ccc3c(c2)nc(C)n3C)c1,11µM*,15%,5%,8.9µM*,-13%
CCCCn1nnnc1C(c1ccccc1OC(F)(F)F)N1CCN(C/C=C/c2ccccc2)CC1 (stereo not drawn),·,·,·,·,6%
COc1ccccc1NC(=S)NCc1cccs1,-27%,9%,3%,?,-6%
S=c1[nH]nc(-c2ccccc2Cl)n1Cc1ccccc1,?,?,6%,2.8µM*,-19%
COc1cccc(-c2ccc(NC(=O)C3CCCN(Cc4nccn4C)C3)cc2)c1 (stereo not drawn),?,·,-3%,5µM*,2%
Cc1ccc2c(nc3s/c(=C/c4cccs4)c(=O)n32)c1C,-19%,14µM*,-20%,?,?
FC(F)Oc1ccc(NC(=S)Nn2cnnc2)cc1,-14%,7.9µM*,22µM*,-25%,6.7µM*
COC(=O)c1ccc(C(NC(=O)OCc2ccccc2)/C(F)=C/[C@@H](C)C(=O)N[C@@H](CO)Cc2ccccc2)cc1 (stereo partly drawn),-3%,-6%,33%,9%,·
OCCN1CCN(c2ncnc3c2ncn3[C@H]2CN(Cc3ccncc3)C[C@@H](CO)O2)CC1,·,·,·,·,-8%
CN(c1cccc(Cl)c1)S(=O)(=O)c1cccc(C(=O)NC2=NCCS2)c1,-5%,-10%,0%,7%,-8%
O=Cc1cccc(Oc2ccc([N+](=O)[O-])cc2[N+](=O)[O-])c1,3%,-22%,18%,14µM*,-7%
COc1ccc(-c2cc(C(=O)NCc3cccc(C(F)(F)F)c3)[nH]n2)c(C)c1,·,·,·,·,-1%
CCC(=O)Nc1cc2nn(-c3ccc(OC)cc3)nc2cc1C,?,?,22%,?,-8%
Cc1ccc(CCc2nnc(SCC(=O)Nc3cc(Cl)ccc3Cl)n2-c2ccccc2)o1,0%,25µM*,-18%,?,-5%
O=C(/C=C/c1ccco1)Nc1ccccn1,-28%,-6%,29%,-45%,1%
O=C1C(C=Nc2ccccc2)=C(O)c2ccccc21,11µM*,-5%,2%,?,-11%
O=C1CC(c2ccco2)CC2=C1C=Nc1ccccc1N2 (stereo not drawn),-7%,2µM*,?,1%,-8%
COc1ccc(-c2cc(C(F)F)n3ncc(C(=O)N4CCc5ccccc54)c3n2)cc1,0%,1%,-16%,1%,6.7µM*
Fc1ccc(C2CCCN2Cc2nc(-c3cnccn3)no2)cc1 (stereo not drawn),26%,28µM*,1%,?,-9%
FC(F)(F)c1ccc(NC(=S)NCc2ccccc2)cc1,?,-12%,4%,4.5µM*,-20%
NC(=O)CN(N=Nc1cccc([N+](=O)[O-])c1)c1cccc([N+](=O)[O-])c1,-27%,1.8µM*,-1%,32%,-20%
C/C(=C/c1oc2ccc(O)cc2c1[N+](=O)[O-])N(C)C,1%,-15%,71µM*,1%,-7%
O=C(O)CCCNC(=O)OCc1ccccc1,6.3µM*,8%,15%,?,-12%
SMILES,Gal4-VP16 FLuc,ALDH1A1 block,Sfp PPTase inh,RORg inh,PLK1 PBD block
O=C(CN1CCN(c2ncccn2)CC1)N1CCCc2c1c(=O)oc1ccc(O)cc21,-12%,0.79µM*,6%,?,-10%
O=C(O)c1ccc(S(=O)(=O)/N=C2\C=C(Nc3ccccc3F)C(=O)c3ccccc32)cc1,?,·,?,?,30µM*
COc1ccc(S(=O)(=O)N2CCC(C(=O)NCCC(=O)Nc3ccc(Cl)cc3)CC2)cc1,8%,·,-3%,-1%,-12%
Cn1c(-c2c(N)n(C3CCCC3)c3nc4ccccc4nc23)nc2ccccc21,5.6µM*,5%,21%,3.5µM*,-20%
COc1ccccc1/C(C)=N/NC(=O)c1nnn(-c2nonc2N)c1C(C)C,-29%,·,7%,7.1µM*,12µM*
CC(=O)c1ccc(C2CC34CNS(=O)(=O)C3CC2O4)cc1 (stereo not drawn),0%,·,-5%,11%,·
O=C(CCn1c(=S)oc2ccccc21)Nc1cc([N+](=O)[O-])ccc1F,-11%,·,5%,42%,-11%
O=C(CC(=O)c1ccccc1)Nc1cc(C(F)(F)F)ccc1Cl,?,?,38%,?,-3%
C/C=C(\C)C(=O)NCCN1C2=NC[C@H](Cc3ccccc3)N2C[C@@H]1Cc1ccc(OC)cc1,·,·,·,·,1%
Cc1cc(C)nc(NC(=O)c2cc(-c3ccc(C)s3)nc3ccccc23)c1,?,?,-9%,-71%,-2%
COC(=O)c1c(NC(=O)CN2CCN(C(=O)c3ccco3)CC2)c2c(C)cccc2n1C,-2%,?,20µM*,-1%,-2%
COc1ccccc1N1CCN(C2C(=O)Nc3ccccc3-n3nnnc32)CC1 (stereo not drawn),·,·,·,·,-2%
COC(=O)c1ccc(N2CCOCC2)c(NC(=O)Nc2cccc(OC)c2)c1,-7%,25µM*,?,-22%,?
O=C(NC1CC1)c1ccc(NC(=O)C2CCC2)cc1,·,·,·,·,19µM*
CCCCCCCCn1c(=O)c(C(=O)OCC)c(O)c2ccccc21,7%,?,3%,11%,?
O=C(c1ccc2c(=O)n(C3CCCC3)c(=S)[nH]c2c1)N1CCc2ccccc21,3.2µM*,?,6%,1µM*,-14%
O=C(O)CCC(=O)c1cccc2ccccc12,0%,-1%,-1%,-33%,-9%
COc1ccc(CCN2C(=O)CC(NNc3ccc([N+](=O)[O-])cc3)C2=O)cc1OC (stereo not drawn),12%,10µM*,1%,1%,?
CCOC(=O)c1nnn(-c2ccccc2)c1C,12%,3%,20%,27%,-9%
CCCCC(CC)COS(=O)(=O)O (stereo not drawn),-2%,·,-3%,5%,·
O=C(O)CSc1c(-c2ccccc2)c2cc(Cl)ccc2[nH]c1=O,?,0%,71µM*,?,-24%
O=C(CCCc1ccccc1)N1CCN(C2CCCCC2)CC1,?,·,8%,-44%[1.91 µM],-10%
O=S(=O)(NN=C1CCCCCC1)c1ccccc1,-4%,·,17%,1%,7%
CC(=O)c1ccc(Nc2nc(C(N)COCc3ccccc3)cs2)cc1 (stereo not drawn),·,·,·,·,3%
